The list is not random: actives were taken first. Their share in the collection is about 2.8%.
PAFAH2 inh = inhibitors of human PAFAH2 | Q99487 | recombinant PAFAH2, FP-rhodamine activity probe, fluorescence polarization | inhibition, % at 3.39 µM | 340,000 compounds, 0.99% hits;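 active means inhibition above the mean over all tested compounds plus 3 SD, cut at about 30% in these data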;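 further: inhibitors block probe labeling of enzyme so polarization drops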
PAFAH1B2 FP inh = PAFAH1B2 (human) inhibition. recombinant PAFAH1B2, FP-rhodamine activity probe, fluorescence polarization. inhibition, % at 3.39 µM. 340,000 compounds, 1.2% hits. AID 492953;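 active means inhibition above the mean of all tested compounds plus 3 SD, cut at about 24% in these data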
DAGLB inh = blocks human DAGLB lipase activity; 340,000 compounds, 0.059% hits; Q8NCG7; HEK293T DAGLB membrane lysate, EnzChek fluorogenic substrate; inhibition, % at 5.17 µM; in the data active means inhibition above about 34%
HTRA1 inhibitor = inhibitors of human serine peptidase HTRA1; inhibition, % at 5.96 µM; 340,000 compounds, 0.5% hits; recombinant HTRA1, FP-rhodamine activity-based probe, fluorescence polarization; in the data active means inhibition above about 36%
Target sequence (Q92743 whole entry, looked up): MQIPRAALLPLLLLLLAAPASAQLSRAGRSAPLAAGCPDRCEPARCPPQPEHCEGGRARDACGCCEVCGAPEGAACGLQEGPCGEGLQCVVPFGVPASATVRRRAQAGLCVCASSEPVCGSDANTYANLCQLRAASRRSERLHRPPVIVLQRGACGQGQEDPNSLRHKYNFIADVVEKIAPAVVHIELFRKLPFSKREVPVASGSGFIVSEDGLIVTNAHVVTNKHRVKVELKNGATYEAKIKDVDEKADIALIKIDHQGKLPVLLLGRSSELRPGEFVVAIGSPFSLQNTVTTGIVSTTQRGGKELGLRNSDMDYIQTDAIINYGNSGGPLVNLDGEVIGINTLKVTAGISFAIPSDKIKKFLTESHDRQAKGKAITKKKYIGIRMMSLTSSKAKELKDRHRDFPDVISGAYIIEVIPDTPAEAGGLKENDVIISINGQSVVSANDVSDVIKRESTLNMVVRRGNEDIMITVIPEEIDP
PAFAH1B3 FP inh = PAFAH1B3 (human) inhibition | Q15102 | recombinant PAFAH1B3, FP-rhodamine probe, fluorescence polarization | inhibition, % at 3.39 µM | 340,000 compounds, 0.28% hits | AID 492972;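 active means inhibition above the screen-wide average of all tested compounds plus 3 SD, cut at about 25% in these data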
pPAFAH FP inh = pPAFAH (human) enzyme inhibition | inhibition, % at 3.39 µM | 330,000 compounds, 1.5% hits | Q13093 | recombinant pPAFAH, FP-rhodamine probe fluorescence polarization;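 active means inhibition above the mean inhibition across the screen plus 3 SD, cut at about 25% in these data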;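 further: inhibitors block binding of the rhodamine activity-based probe so polarization drops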
Numbers stand for hits; n = inactive; x = not tested or not shown.

SMILES | PAFAH2 inh | PAFAH1B2 FP inh | DAGLB inh | HTRA1 inhibitor | PAFAH1B3 FP inh | pPAFAH FP inh
O=c1[nH]nc(SCc2ccccc2)n1C1CC2C=CC1C2 (stereo not drawn) | n | 26 | n | n | n | n
O=C(COc1ccc(Cl)cc1Cl)NN1C(=O)C2C3C=CC(C3)C2C1=O (stereo not drawn) | n | n | n | n | n | n
CCC(NC(=O)C(C)NC)C(=O)N1CCCC1C(=O)NC1CCCc2ccccc21 (stereo not drawn) | n | n | n | n | n | n
CCCNC(=O)C[C@@H]1C[C@H]2c3cc(NC(=O)c4ccc5c(c4)OCO5)ccc3O[C@H]2[C@@H](CO)O1 | x | x | n | n | x | x
CCCn1c(N)c(C(=O)CN2CCN(S(=O)(=O)c3cccc(Cl)c3)CC2)c(=O)[nH]c1=O | n | n | n | n | n | n
COc1cc(/C=C(\C#N)c2nc3c(s2)CCCC3)ccc1O | x | x | x | x | x | 35
Cc1ccc(C2SCCN2C(=O)c2ccc([N+](=O)[O-])cc2)cc1 (stereo not drawn) | n | 24 | n | n | n | n
Oc1cc(NCCN2CCOCC2)cc2cccnc12 | n | n | n | n | 54 | n
CCOC(=O)C1(CCOC)CCN(C(C)CCc2ccc(OC)cc2)CC1 (stereo not drawn) | n | n | n | n | n | n
CN1CCN(C2=C(Cl)C(=O)C(c3cnc(N4CCCCC4)s3)=C(Cl)C2=O)CC1 | n | n | n | n | n | 41
O=C(COc1ccccc1Cl)Nc1ccc(N2CCCC2)cc1 | n | n | n | n | n | 58
CCn1c(SCC(=O)NNC(=O)c2ccc(C)cc2)nnc1C1CC1 | n | n | n | n | n | n
CCc1ccccc1NC(=O)CN(C1CCCCC1)S(C)(=O)=O | n | n | n | n | n | n
CC(=O)N1c2ccc(S(=O)(=O)N(C)CC(=O)NC(C)c3ccccc3)cc2CC1C (stereo not drawn) | n | n | n | n | n | n
CC(C)(C)c1[nH]nc2c1C(c1cccnc1)C(C#N)=C(N)O2 (stereo not drawn) | n | n | n | n | n | n
O=S(=O)(NC(CO)Cc1ccccc1)c1ccc(Br)cc1F (stereo not drawn) | n | 29 | n | n | n | x
CCc1nnc(NC(=O)C(c2ccccc2)c2ccccc2)s1 | n | n | n | n | n | n
COc1ccccc1CNC(=O)N1CCN(S(=O)(=O)c2ccc(Cl)cc2)CC1 | n | 29.8 | n | n | n | n
COc1ccc(/C=C/C(=O)c2ccc(OC)cc2OC)cc1 | n | n | n | n | n | n
Cn1c(N)c(C(=O)CSc2nc(C3CC3)n(-c3ccccc3)n2)c(=O)[nH]c1=O | n | n | n | n | n | 32
O=C(N/N=C/c1c[nH]c2ccccc12)c1sc2ccccc2c1Cl | n | n | n | n | n | 25
Nc1ccc(O)c(C(=O)O)c1 | x | x | x | x | x | 49
O=C(CN(C(=O)c1csnn1)c1ccc(Br)cc1)NC1CCCCC1 | n | n | n | n | n | n
CC(C)c1ccc(S(=O)(=O)/N=C2/C=C(Sc3ncn[nH]3)C(=O)c3ccccc32)cc1 | 51 | 46 | n | n | 49 | n
CC(C)(C)NC(=O)NC(=O)C[n+]1ccc(Cc2ccc([N+](=O)[O-])cc2)cc1 | n | n | n | n | n | n
SMILES | PAFAH2 inh | PAFAH1B2 FP inh | DAGLB inh | HTRA1 inhibitor | PAFAH1B3 FP inh | pPAFAH FP inh
O=C(Nc1c2c(nn1-c1ccc(F)cc1)CS(=O)C2)c1ccc(S(=O)(=O)N2CCOCC2)cc1 (stereo not drawn) | n | 26 | n | n | n | n
COC(=O)C1CSc2[nH]c(=O)sc2C1c1ccccc1 (stereo not drawn) | n | 28 | n | n | n | n
CC1CCN(S(=O)(=O)c2ccc3[nH]c(=O)c(=O)[nH]c3c2)CC1 | n | 60 | n | n | n | n
Cc1cnc(NC(=O)C2CCC(C(C)(C)C)CC2)s1 (stereo not drawn) | n | n | n | n | n | n
CC1(C)C(=O)N(c2ccccc2)C1c1ccccc1O (stereo not drawn) | n | 52 | n | n | n | n
CCOC(=O)c1ccccc1NC(=O)COC(=O)CCC(=O)c1ccc(C)cc1 | n | n | n | n | n | n
S=C(NCCc1ccc(Cl)cc1)NC1CCCCC1 | n | 34 | n | n | n | n
COc1ccc2c(Cl)c(C(=O)N/N=C3\CCCC(=O)C3)sc2c1 | n | n | n | n | n | n
O=C(OCc1cn(-c2ccc(Cl)c(Cl)c2)nn1)c1ccccc1 | 78 | n | n | n | n | n
CC(=O)Nc1ccc(NCc2cccs2)cc1 | n | n | n | n | n | n
Cc1ccc(S(=O)(=O)Nc2ccccc2C(=O)NCC2CCCO2)cc1 (stereo not drawn) | x | x | x | x | x | n
Cc1ccc(/C=C/C(=O)OCC(=O)N(C)c2c(N)n(Cc3ccccc3)c(=O)[nH]c2=O)o1 | x | x | n | n | x | x
O=C(O/N=C1/CCSc2ccccc21)c1ccc(F)cc1 | 47.2 | 24.4 | n | n | n | n
CC1(c2ccc(OC(F)F)cc2)NC(=O)N(CC(=O)Nc2ccc3[nH]c(=O)[nH]c3c2)C1=O (stereo not drawn) | n | n | n | n | n | 28
Nc1c(-c2ccccc2)sc2ccc3ccccc3[n+]12 | n | n | n | n | n | n
O=S(=O)(Nc1cccnc1)c1ccc(Cl)c(C(F)(F)F)c1 | n | 25.8 | n | n | n | n
O=C(COC(=O)c1cc(S(=O)(=O)NCc2ccccc2)ccc1O)NCc1ccccc1 | n | n | n | n | n | n
CC(=O)c1ccc(N2CCN(C(=O)/C=C/c3ccc(S(=O)(=O)N4CCOCC4)cc3)CC2)cc1 | n | n | n | n | n | 32.5
O=C1CCC(=O)N1c1ccc(S(=O)(=O)Nc2ccc(Br)cc2)cc1 | n | n | n | n | n | 33
Cc1ccc(C)c(S(=O)(=O)N2CCN(C(=O)CCNS(=O)(=O)c3ccc(C)c(C)c3)CC2)c1 | n | n | n | n | n | 27
C/C(=N\OCC(=O)Nc1cc(C)cc(C)c1)c1ccc2c(c1)OCCO2 | n | n | n | n | n | n
S=c1[nH]nc(Cc2ccccc2)n1-c1ccc(Cl)cc1 | n | 29 | n | n | n | n
Brc1ccc(CNc2ccc3ncccc3c2)cc1 | n | 51 | n | n | n | x
Cc1ccccc1NC(=O)CSc1ccsc1[N+](=O)[O-] | n | n | n | n | n | 27
CS(=O)(=O)N(CC(=O)Nc1ccccc1C(=O)N1CCCC1)c1ccc2c(c1)OCO2 | n | n | n | n | n | n
Cc1[nH]c2ccc(C(=O)NCCN3CCOCC3)cc2c1C | n | n | n | n | n | n
O=C(CSc1ccc(F)cc1)NCCSc1ccccc1 | n | 28 | n | n | n | n
COc1ccc(S(=O)(=O)N(C)C)cc1NC(=O)CCNC(=O)c1ccccc1OC | n | n | n | n | n | n
CSc1ccccc1OCc1cc(C(=O)NCCN2CCCc3ccccc32)no1 | n | n | n | n | n | n

Source: PubChem (The Scripps Research Institute Molecular Screening Center)
